Shown are actives, neighbours in structure and some others; about 6% of the full set was active somewhere.
D1 agonist: human D1 receptor agonism; hit rate 1% among 360,000; activation, % at 2 µM; AID 504660; HEK293 T-REx D1 cells, calcium flux, agonist mode; in the data active means activation above about 30%; further: 0% is about no effect
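Inducible HEK293 T-REx D1 cells, force-coupled to calcium signalling, were plated at 4000 cells/well with tetracycline and held overnight at 30 C. After no-wash calcium dye loading, compound-evoked calcium rise over 180 s flagged agonists.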
D1 potentiator: enhances dopamine response at the human D1 receptor; HEK293 TREx D1 cells, calcium flux, dopamine EC20 potentiation; hit rate 0.036% among 360,000; AID 504651; P21728; potentiation, % at 10 µM; in the data active means potentiation above about 30%; further: 0% is about no effect
D1 antag: blocks dopamine activation of the human D1 receptor. P21728. HEK293 TREx D1 cells, calcium flux, dopamine EC80; stronger effect = lower value. activity change, negative = inhibition, % at 10 µM. hit rate 3.2% among 360,000. AID 504652; in the data active means activity change below about -30%; further: on the % scale 0 is the no-effect control and ±100 the full control effect
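After overnight tetracycline induction at 30 C, force-coupled D1 HEK293 cells took up a no-wash calcium dye at room temperature. Compounds were added and monitored 180 s, and the response to EC80 dopamine was then recorded.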
DRD3 agonist: D3 dopamine receptor (human) agonism. P35462. D3R DiscoveRx beta-arrestin cells, luminescence, 90 min. max activation, %. hit rate 0.58% among 410,000. AID 652048; in the data active means max activation above about 30%; further: 0% is about no effect
Target sequence (P35462 whole entry, looked up): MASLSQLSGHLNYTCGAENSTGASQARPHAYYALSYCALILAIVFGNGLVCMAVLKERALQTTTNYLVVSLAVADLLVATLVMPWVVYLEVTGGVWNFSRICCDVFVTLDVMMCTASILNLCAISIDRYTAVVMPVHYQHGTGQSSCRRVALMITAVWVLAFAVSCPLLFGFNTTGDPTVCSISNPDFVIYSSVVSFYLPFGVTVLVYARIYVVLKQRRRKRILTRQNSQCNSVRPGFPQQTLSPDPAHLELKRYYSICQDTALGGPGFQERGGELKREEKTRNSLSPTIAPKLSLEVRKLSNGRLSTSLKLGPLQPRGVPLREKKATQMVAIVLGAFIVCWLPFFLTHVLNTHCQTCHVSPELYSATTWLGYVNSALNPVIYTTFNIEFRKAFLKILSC
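Agonist-mode cell screen: cells plated at 1500/well and incubated overnight at 37 °C, then exposed to library compounds for 90 min at 37 °C. Detection reagent was added for 30–60 min at room temperature, and luminescence was read.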
D3 antag: antagonists of human D3 dopamine receptor; P35462; D3R cells, DiscoveRx beta-arrestin luminescence, antagonist mode; stronger effect = lower value; max response, negative = inhibition, %; hit rate 2.5% among 360,000; AID 652054; in the data active means max response below about -50%; inconclusive means no clear call, values can overlap the other calls; further: on the % scale 0 is the no-effect control and ±100 the full control effect
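Cells plated overnight at 1500 cells/well, then exposed to library compounds with dopamine controls for 90 minutes at 37 degrees C. DiscoveRx reagent added for 30–60 minutes at room temperature; luminescence read, quantitative HTS format.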
BCR signal inh: chronic active BCR signaling inhibition. AID 493014. Potency, µM (doses to about 46.1 µM), inactives show at the top dose activity change, negative = inhibition, most hits filed as inhibitors. ABC-DLBCL IkBa-CBG/CBR reporter, luminescence ratio, 4 h. hit rate 0.05% among 340,000; active means well fitted inhibition curve with a large enough effect in the signal ratio, with a control signal flat, not every such curve was filed as active; inconclusive means small, poorly fitted or top-dose-only effect, or effect the other way, or a change in a side signal; the % refers to the signal ratio;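 further: potency means the concentration at half of the fitted maximal effect; plate controls were basal doxycycline-induced cells for no effect and cells given 10 µM MG132 for full effect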
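TMD8 ABC-DLBCL cells carrying doxycycline-inducible green luciferase fused to IkappaBalpha plus unfused red luciferase were exposed to compounds (up to 46 uM) for 4 hrs at 37C. Activity came from the overlap-corrected green/red luminescence ratio.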
Numbers without * were called inactive; ? = inconclusive; · = no result given.

SMILES | D1 agonist | D1 potentiator | D1 antag | DRD3 agonist | D3 antag | BCR signal inh
O=C(Nc1ccccc1)c1ccc[n+](Cc2ccc([N+](=O)[O-])cc2)c1 | 2 | 0 | 37 | -25 | -56* | 29%
CC(C)OCCCN(C)C1CCN(S(=O)(=O)c2ccc(-c3cc(C(F)(F)F)no3)s2)CC1 | 29 | -8 | -27 | -8 | -84* | -2%
CCCCCCCCC(c1nc2ccccc2[nH]1)N1CCN=C(c2ccccc2)C1=O (centres undefined) | · | · | · | 3 | 0 | ·
O=C(c1ccco1)c1n[nH]nc1-c1ccccc1 | 1 | -5 | -8 | -2 | -70* | ?
CN(Cc1ccc(Cl)cc1)C(C(=O)NC1CCCCC1)c1ccnc2ccccc12 (centres undefined) | · | · | · | -1 | 1 | ·
COc1ccc(-c2cc(C(F)(F)F)nc(SCC(=O)N(C)Cc3ccccc3)n2)cc1 | 9 | -5 | -7 | 6 | · | ·
CC(C)CNC(=O)C1(C)CCCN1Cc1ccc(OC(F)(F)F)cc1 (centres undefined) | · | · | · | 7 | 26 | ·
CCOc1ccc(CNC(=O)c2ccc3c(c2)sc2nc(-c4ccccc4)cn23)cc1 | -1 | -2 | 11 | -14 | · | ·
CSC(=NCc1ccco1)NC#N | 1 | -14 | -34* | 3 | -13 | -5%
Cc1ccc2[nH]c3c(=O)n(CC(=O)Nc4ccc(Br)cc4C)ncc3c2c1 | 0 | 1 | 15 | -1 | · | ·
O=C(C1CCC1)N1CCCc2cc(S(=O)(=O)Nc3ccc(F)cc3)ccc21 | 13 | -5 | -18 | -6 | · | ·
CCC(C)(C)n1nnnc1C(c1cc2cc3c(cc2[nH]c1=O)OCO3)N1CCCCC1 (centres undefined) | 2 | 3 | -3 | 2 | 15 | 1%
O=C1c2ccccc2S(=O)(=O)c2cc(C(=O)N3CCN(c4ccccc4)CC3)ccc21 | · | · | · | 3 | 4 | ·
CCCCC#Cc1ccc2c(c1)COc1c3ccccc3nn1-2 | 6 | 1 | 14 | 31* | 77 | 11%
CN1CCN(C(=O)CSc2nnc(COc3ccc(Cl)cc3)o2)CC1 | 16 | · | -37* | -1 | 3 | 14%
CCc1ccc(N(CC)C(=O)Cn2nc(Cc3cccnc3)c3ccccc3c2=O)cc1 | 0 | 0 | 13 | -21 | · | ·
Cc1ccc(S(=O)(=O)N(CC(=O)NCCC2=CCCCC2)Cc2ccccc2F)cc1 | 10 | 3 | 0 | 6 | -74* | ?
CCCCOc1ccc(S(=O)(=O)Nc2ccc(-c3ccc(N4CCCCC4)nn3)cc2)cc1 | 9 | 2 | -9 | -1 | · | ·
CCOc1ccc(CNC(=O)c2cc3ccccn3n2)cc1 | 1 | -2 | -7 | -10 | · | ·
CN1CCN(C(=O)c2ccc(-c3cccs3)s2)CC1 | 1 | -4 | -23 | -2 | 0 | 1%
CC(C)COc1ccc(C(=O)Nc2sc3c(c2C(=O)O)CC(C)(C)OC3)cc1 | 3 | -4 | -31* | 1 | -20 | ?
O=S(=O)([O-])CCC[n+]1c(/C=C\Nc2ccccc2)oc2ccc(-c3ccccc3)cc21 | 123* | -1 | -3 | · | · | 2%
O=C(OCC(=O)N1CCCc2ccccc21)c1ccc(Cl)nc1 | 1 | -5 | -3 | -5 | -3 | 0%
C#CCOCCOCCOCCNc1nc(N2CCN(C(=O)CCCCCCCCCCNC(=O)Cn3cc(CCCCCN)nn3)CC2)nc(N2CCN(C(=O)CCCCCCCCCCNC(=O)Cn3cc(CCCCCN)nn3)CC2)n1 | 38* | 53* | 37 | 10 | 15 | ?
Cc1ccc(C(=O)CSc2nnc3ccc4ccccc4n23)cc1 | 0 | -1 | -11 | 7 | · | ·
SMILES | D1 agonist | D1 potentiator | D1 antag | DRD3 agonist | D3 antag | BCR signal inh
CCN(CC)C(=O)c1[nH]cnc1C(=O)NCC(=O)OCc1ccccc1 | 0 | -2 | 13 | 39* | 45 | -13%
O=C(Cn1c(=O)nc(-c2ccccc2)c2cc(Cl)ccc21)NCCc1ccccc1 | -1 | -1 | -6 | 4 | · | ·
O=C(c1n[nH]c(=O)c2ccccc12)N1CCN(Cc2ccc3c(c2)OCO3)CC1 | 5 | -2 | 19 | -3 | -4 | 3%
CCN(c1ccc(OC)cc1)S(=O)(=O)c1nnc(NC(=O)c2ccco2)s1 | 2 | 6 | -5 | -12 | 0 | 12%
O=C(CSCc1cccc(Br)c1)N=Nc1c(O)[nH]c2ccccc12 | 1 | -1 | -2 | -4 | 12 | 2%
O=C(COC(=O)Cn1[nH]c(=O)c2ccccc2c1=O)NNC(=O)c1ccc(Br)cc1 | 0 | 3 | 5 | -34 | -118* | -1%
COc1ccc(C(=O)N(C)CCOc2ccc(Cl)cc2)cc1S(=O)(=O)N1CCCC1 | · | · | · | -1 | -1 | ·
CCNC(=S)N(CCc1c(C)[nH]c2ccc(F)cc12)Cc1cccnc1 | 11 | -6 | -3 | -7 | -7 | 0%
CCOC(=O)c1ccc(Nc2cc(C)nc(C)c2C(=O)OCC)cc1 | -1 | -1 | · | -3 | ? | -27%
CC1(C)CC(N=c2cc(-c3ccccc3)oc3ccc(Cl)cc23)CC(C)(C)N1 | 67* | -11 | -69* | -15 | -17 | ?
Cc1cccc(C(C)(C)C)c1OCCCCN1CCCC1 | 9 | -5 | -5 | -13 | -17 | -16%
Cc1cc(S(=O)(=O)N2CCCC(N(C)CCc3ccccn3)C2)c(C)cc1Cl (centres undefined) | 18 | -15 | -54* | -11 | -12 | -5%
C#Cc1ccc(CN2CCC(Oc3cc(C(=O)NC4CC4)ccc3OC)CC2)cc1 | 4 | -11 | -45* | -5 | -20 | 1%
Cc1ccc(C)c(Nc2nnc(-c3ccc(C)c(S(=O)(=O)N4CCN(C)CC4)c3)c3ccccc23)c1 | -3 | 1 | -31* | -12 | · | ·
Cc1ccccc1OCCCCn1c(C2CC(=O)N(c3ccccc3Cl)C2)nc2ccccc21 (centres undefined) | 32* | -4 | -10 | -9 | · | ·
OCCN1CCN(c2nccn3ccnc23)CC1 | · | · | · | -5 | 3 | ·
CN(C)c1ccc(C2C=C(c3ccccc3)Nc3nnnn32)cc1 (centres undefined) | 31* | -4 | -14 | -1 | · | ·
CC(C)(C)NC(=O)c1oc2ccccc2c1COc1ccccc1 | 31* | 6 | 7 | -2 | -5 | ?
Cc1ccc(C(OCC(O)CN2CCCCC2)c2ccccc2)cc1 (centres undefined) | 3 | -12 | 4 | -13 | -6 | -3%
CS(=O)(=O)Nc1cccc(NC(=O)c2cccc3c(-c4cccnc4)coc23)c1 | · | · | · | -4 | -5 | ·
Cc1sc2ncnc(N/N=C/c3cccc(O)c3)c2c1C | 1 | 6 | 3 | 8 | 10 | 2%
